The values that follow come from PubChem BioAssay (NCI).

This is part of a sample that, as a whole, favours compounds with a hit. Of some 83,000 tested, about 20% had one in any assay.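 Single-dose data. Exposure time 48 hours. Values below 10 considered active.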 The source made the active and inactive calls.

In this experiment the test system is HL-60(TB) leukemia. Kind of experiment: NCI-60 one-dose screen, 48 h (100 = growth as untreated, 0 = no growth, -100 = all killed). The following applies: 10 µM unless noted.
Regarding `Oc1ccc(CSc2nnc(-c3ccncc3)n2-c2ccccc2)c2cccnc12`, the growth was 10.9% (inactive).

As to `CN1c2ccccc2Sc2cc(C=C(C#N)C#N)ccc21`, the growth was 92.6% (inactive).

For `CNC(=O)c1cc(-n2ccc3cc(NC(=O)Nc4ccc(N5CCOCC5)c(C(F)(F)F)c4)ccc32)ccn1`, the growth was -37.1% (active).

For `COc1cccc(-c2nn(-c3ccccc3)cc2-c2ccnc(N3CCN(C(=O)c4ccccc4)CC3)c2)c1`, the growth is 34.8% (inactive).
